# About 190 (0.059%) of roughly 320,000 compounds were called active. No stated cut-off is given here; in the data, active means inhibition above about 10% (passing the limit was not always enough); inconclusive means no clear call, values can overlap the other calls. The list comes from a sample in which actives are over-represented; it also holds similar structures and randomly drawn compounds.
# Molecular target: UDP-galactopyranose mutase (Mycobacterium tuberculosis (strain ATCC 25618 / H37Rv)) (UniProt P9WIQ1)
# Experiment: M. tuberculosis UGM enzyme inhibitors, primary screen, biochemical, fluorescence polarization, single point (AID 504406)
# Details: purified UGM, fluorescence polarization probe displacement; at 10 µM; hits give high values
# Chain of UDP-galactopyranose mutase (Mycobacterium tuberculosis (strain ATCC 25618 / H37Rv)) (P9WIQ1 whole entry, looked up): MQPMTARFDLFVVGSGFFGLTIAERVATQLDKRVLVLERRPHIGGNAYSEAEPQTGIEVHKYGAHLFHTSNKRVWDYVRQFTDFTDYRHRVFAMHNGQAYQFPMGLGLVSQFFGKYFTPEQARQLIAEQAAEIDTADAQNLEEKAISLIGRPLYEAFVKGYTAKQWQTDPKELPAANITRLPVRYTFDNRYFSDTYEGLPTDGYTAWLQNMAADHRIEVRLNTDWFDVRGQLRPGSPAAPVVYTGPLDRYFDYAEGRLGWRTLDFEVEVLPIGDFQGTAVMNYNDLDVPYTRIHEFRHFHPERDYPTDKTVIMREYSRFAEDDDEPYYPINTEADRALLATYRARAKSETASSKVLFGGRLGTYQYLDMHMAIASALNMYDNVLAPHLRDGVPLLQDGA
row,SMILES,inhibition
1,O=C1CCc2cc(S(=O)(=O)Nc3ccc(C(F)(F)F)cc3)cc3c2N1CC3,-0.849% (inactive)
2,COc1ccc(/C=C(/NC(=O)c2ccco2)C(=O)Nc2ccc(C(C)=O)cc2)cc1,0.676% (inactive)
3,CCOc1ccc(NC(=S)N2CCC(N(C)CC3CCCO3)CC2)cc1 (stereo unspecified),1.59% (inactive)
4,O=C(Cc1ccccc1F)NC1CCSc2ccccc21 (stereo unspecified),1.04% (inactive)
5,Cc1ccc(C(O)P(=O)(OC(C)C)c2ccc(N(C)C)cc2)cc1 (stereo unspecified),-1.46% (inactive)
6,CN(C)S(=O)(=O)c1ccc2oc(SCC(=O)Nc3ccccc3F)nc2c1,-1.09% (inactive)
7,COc1ccc(CNS(=O)(=O)c2ccc(NC(=O)N3CCCCC3)cc2)cc1,0.444% (inactive)
8,O=C(NCCN1CCOCC1)c1cc(Sc2cccc(Cl)c2)nc2ccccc12,-0.717% (inactive)
9,CNC[C@@H]1Oc2c(NS(C)(=O)=O)cccc2C(=O)N([C@@H](C)CO)C[C@H]1C,-0.151% (inactive)
10,Cc1ccc(NS(=O)(=O)c2ccc(F)cc2)nc1,-0.636% (inactive)
11,Cc1cccc(N(C)C(=O)CN2C(=O)COc3ccc(S(=O)(=O)N4CCCCCC4)cc32)c1,-1.26% (inactive)
12,Cc1cccc(NC(=O)c2ccc3c(=O)n(CC4CCCO4)c(=S)[nH]c3c2)c1 (stereo unspecified),0.387% (inactive)
13,C=C(Br)CN1CCN(CC(=C)Br)CC1,2.58% (inactive)
14,CC(C)CNC(=O)C(=O)NCC(c1ccc2c(c1)OCO2)N1CCOCC1 (stereo unspecified),-1.37% (inactive)
15,CC(=O)C1=C(O)C(=O)N(c2ccc(S(N)(=O)=O)cc2)C1c1ccccc1F (stereo unspecified),3.63% (inactive)
16,FC(F)(F)c1cc(-c2ccco2)nc(NCc2ccc(Cl)cc2)n1,-0.748% (inactive)
17,COc1ccc(C(C)NC(=O)C23CC4CC(CC(C4)C2)C3)cc1 (stereo unspecified),0.347% (inactive)
18,CC(=O)Nc1ccc(S(=O)(=O)NC(C)C(=O)OCCOc2ccc(F)cc2)cc1 (stereo unspecified),-1.41% (inactive)
19,COc1cc(OC)cc(/C(N)=N/O)c1,1.41% (inactive)
20,COc1ccc(N2CCN(C(=O)c3cccs3)CC2)cc1,-0.405% (inactive)
21,COc1cc(NC(=O)C2=C(C)OCCS2)c(Cl)cc1C(=O)NCCN1CCN(C)CC1,-0.476% (inactive)
22,Cc1ccc(S(=O)(=O)N(CC(=O)N/N=C/c2ccc(F)cc2)c2cccc3cccnc23)cc1,1.31% (inactive)
23,CCOC(=O)c1cc2c(ccn2C)n1CC(=O)N1CCC(C)CC1,-2.05% (inactive)

row,SMILES,inhibition
1,O=[N+]([O-])c1cc(S(=O)(=O)Nc2cccc(Cl)c2)ccc1N=Nc1c(O)[nH]c2ccccc12,3.07% (inactive)
2,Nc1ncc(CN2CCCC(C(=O)Nc3ccc(-c4ccco4)cc3)C2)cn1 (stereo unspecified),-0.194% (inactive)
3,Clc1ccc(-c2cc(COc3ccccc3)no2)cc1Cl,2.39% (inactive)
4,COc1ccc(N2CCN(S(=O)(=O)c3cc(Br)cnc3N)CC2)cc1,1.41% (inactive)
5,Cc1ccc(S(=O)(=O)N2CCC(C)CC2)cc1C(=O)NCc1ccccn1,-2.55% (inactive)
6,CC(C(=O)O)N1C(=O)c2cccc3cccc1c23 (stereo unspecified),3.93% (inactive)
7,COc1ccc(S(=O)(=O)N2CCN(C(=O)c3cc(C)oc3C)CC2)cc1,-0.865% (inactive)
8,COc1ccc(CNC(=O)C(=O)NCC2OCCN2C(=O)c2ccc(OC)cc2)cc1 (stereo unspecified),-1.77% (inactive)
9,CCN(CC(=O)Nc1cccc(S(N)(=O)=O)c1)Cc1nc2ccccc2c(=O)[nH]1,0.435% (inactive)
10,O=C1CCC(Cc2ccccc2)N1 (stereo unspecified),1.36% (inactive)
11,COc1c(C(=O)N2CCCC2)ccc2ccccc12,-0.901% (inactive)
12,COC(=O)c1ccc(NC(=O)CSc2nncn2-c2cccnc2)cc1,-3.9% (inactive)
13,CC(C)Oc1ccccc1C(=O)NC(CO)C(=O)O (stereo unspecified),-1.15% (inactive)
14,COc1ccccc1CCC(=O)OCC(=O)N1CCN(S(=O)(=O)c2ccc(C)cc2C)CC1,2.52% (inactive)
15,CCc1ccc(Nc2n[n+](-c3ccccc3)c(-c3cccc(Cl)c3Cl)s2)cc1,1.25% (inactive)
16,O=C1CCC(C(=O)N2CCN(c3ccccc3Cl)CC2)CN1CC1CCCCC1 (stereo unspecified),0.849% (inactive)
17,COc1ccc(-c2nnc(SC(=O)N3c4ccccc4Sc4ccccc43)o2)cc1,-0.412% (inactive)
18,Cc1ccc2c(CC(=O)NCc3cccs3)coc2c1,-2.27% (inactive)
19,CC(Sc1nc2cc(Cl)ccc2s1)C(=O)Nc1ccc2c(c1)OCO2 (stereo unspecified),1.22% (inactive)
20,COc1ccc(-c2onc3ccc(C(C)=O)cc23)cc1,12.7% (active)
21,COc1ccnc(Oc2ccccc2)c1-c1ncn[nH]1,1.4% (inactive)
22,COc1cccc(NC(=O)Cn2c3ccccc3c3nc4n(c(=O)c32)CCS4)c1,0.23% (inactive)
23,CCSC1(SCC)N=C(N)C2(C#N)C(c3ccccc3)NC(C)=CC12C#N (stereo unspecified),0.444% (inactive)

row,SMILES,inhibition
1,COc1cccc(C2=CC(=O)C[C@H](c3ccc(OC)c(OC)c3)C2)c1,-3.83% (inactive)
2,Cc1noc(C)c1S(=O)(=O)Nc1ccc(C(=O)O)cc1,-2.83% (inactive)
3,COc1cccc(NC(=O)Nc2nnc(N3CCCCC3C)s2)c1 (stereo unspecified),-1.07% (inactive)
4,COc1ccc2[nH]c(C)c(CCN(Cc3cccs3)C(=S)Nc3ccccc3OC)c2c1,12.8% (active)
5,ONC(=Nc1ccccc1)c1ccccc1Cl,0.392% (inactive)
6,Cc1ccc(S(=O)(=O)NC2CCCCCC2)cc1C(N)=O,1.67% (inactive)
7,CCOc1cc(C(=O)Nc2ccc(S(=O)(=O)Nc3cnc4ccccc4n3)cc2)cc(OCC)c1OCC,-1.61% (inactive)
8,O=C(CCCN1CCc2[nH]c3ccc(F)cc3c2C1)c1ccc(F)cc1,-0.464% (inactive)
9,COc1ccc(N2CCN(S(=O)(=O)CCNC(=O)C34CC5CC(CC(C5)C3)C4)CC2)cc1,-0.995% (inactive)
10,CC(NC(=O)c1ccc(S(=O)(=O)Nc2ccccc2)cc1)c1ccc(S(N)(=O)=O)cc1 (stereo unspecified),-0.443% (inactive)
11,CCN(CCCCOC(=O)c1ccc(OC)c(OC)c1)C(C)Cc1ccc(OC)cc1 (stereo unspecified),0.111% (inactive)
12,CCCCn1c(-c2cccc(C)c2)nc2cc3[nH]c(=O)c(C(C)C)nc3cc21,-1.53% (inactive)
13,CCOC(=O)c1ccc(NC(=S)N2CCN(c3ccccn3)CC2)cc1,0.665% (inactive)
14,CCN(Cc1ccncc1)C(=O)CCc1ccccc1,-1.33% (inactive)
15,Cc1cccc(N(CC(=O)Nc2ccc(-c3nc4ccc(C)cc4s3)cc2)S(C)(=O)=O)c1,-2.81% (inactive)
16,Cn1c(=O)[nH]c(=O)c2c1nc(NCCCn1ccnc1)n2Cc1cccc(Br)c1,1.02% (inactive)
17,COc1ccc(-c2cc(C(=O)N3CCN(c4ccc(F)cc4)CC3)no2)cc1,0.979% (inactive)
18,N#Cc1c(N)nc2c3c(sc(=N)c2c1N)NC(=O)CC3c1ccccc1Cl (stereo unspecified),2.45% (inactive)
19,COCCCNC(=O)c1ccc(CNS(=O)(=O)c2ccc(NC(C)=O)cc2)cc1,0.487% (inactive)
20,Cc1ccc(NC(=O)c2ccn(C(=O)Nc3ccccc3)n2)c(C)c1,0.808% (inactive)
21,CC(C)(C)C1CCC(C(=O)NCC(c2cccs2)N2CCOCC2)CC1 (stereo unspecified),0.328% (inactive)
22,O=C(Nc1ccc([N+](=O)[O-])cc1)OCCc1ccccn1,-0.463% (inactive)
23,CC(CCc1ccccc1)NCC(O)c1cccc([N+](=O)[O-])c1 (stereo unspecified),-0.221% (inactive)

row,SMILES,inhibition
1,CC(CNC(=O)Cn1cnc2c(OCc3ccccc3)ncnc21)c1ccccc1 (stereo unspecified),-1.84% (inactive)
2,Cn1c(=O)cc(OCC(=O)N2CCN(c3ccccc3F)CC2)c2ccccc21,0.591% (inactive)
3,Clc1ccc(-c2cc(C3CCNCC3)[nH]n2)c(Cl)c1,1.34% (inactive)
4,O=C(Nc1ccc(F)c(Cl)c1)C1CCN(S(=O)(=O)c2cccnc2)CC1,0.143% (inactive)
5,O=C(O)c1ccc(F)c(S(=O)(=O)Nc2ccccc2)c1,2.67% (inactive)
6,COC(=O)C[n+]1cccc2ccccc21,13.9% (active)
7,Cc1cc(C(=O)OCC(=O)Nc2ccc(F)c(F)c2)c(C)o1,-0.0838% (inactive)
8,Cc1cc(C)n(CCNC(=O)CC2C(=O)NCCN2Cc2ccc(C)o2)n1 (stereo unspecified),-1.39% (inactive)
9,S=C(NCCc1ccccc1)N1CCn2cccc2C1c1ccncc1 (stereo unspecified),0.92% (inactive)
10,COc1ccc([N+](=O)[O-])cc1N(CC(=O)Nc1ccccc1C(=O)N1CCOCC1)S(C)(=O)=O,-1.48% (inactive)
11,C(=C\c1ccccc1)/CSc1nnc(-c2cccnc2)n1Cc1ccco1,1.26% (inactive)
12,COCCCNC(NC(=O)c1ccc(C)cc1)C(Cl)(Cl)Cl (stereo unspecified),-0.407% (inactive)
13,COc1ccc(C(O)(C2CCCCC2)C(CN2CCCC2)c2ccccc2)cc1 (stereo unspecified),1.17% (inactive)
14,Cc1ccc(-c2nn(-c3cccc(F)c3)cc2CNCCc2ccncc2)o1,-3.08% (inactive)
15,O=C(CC1CCCCC1)Nc1c2c(nn1-c1ccc(F)cc1)CS(=O)(=O)C2,-1.58% (inactive)
16,CCOC(=O)C1(CCOc2ccccc2)CCN(Cc2ccc(C#CCCO)cc2)CC1,-2.01% (inactive)
17,CN1CCN(Cc2nc3cc(NC(=O)COc4ccc([N+](=O)[O-])cc4)ccc3n2C)CC1,-1.12% (inactive)
18,O=C(COC(=O)CCCSc1nc2ccccc2[nH]1)Nc1ccc(Oc2ccccc2)cc1,-1.64% (inactive)
19,C#CCNC(=O)[C@H](Cc1ccc(C(=O)c2ccccc2)cc1)NC(=O)OC(C)(C)C,-0.186% (inactive)
20,Cc1ccc(C2(c3ccc(C)cc3)NC(=O)N(Cc3c(C)noc3C)C2=O)cc1,2.04% (inactive)
21,NC(=O)C1CC=CCC1C(=O)OCC(Cl)=C(Cl)Cl (stereo unspecified),-1.58% (inactive)
22,CCN(C(=O)CSc1cccc[n+]1[O-])c1ccccc1,1.75% (inactive)
